VACV Venus inh – qHTS for Stage-Specific Inhibitors of Vaccinia Orthopoxvirus: Venus Reporter Primary qHTS. Potency, µM (titrated, usually from 36.5 µM), without a hit: at the highest dose activity change, negative = inhibition, actives largely listed as inhibitors. AID 720580, 2013. 330,000 tested, 0.46% active. Vaccinia virus Venus reporter expression, fluorescence; calls by dose curve; tested in A549 cells; note: % is set by controls: 0 for no effect and ±100 for the full control effect; nearly all actives have a fitted effect of over 30% in size
Vaccinia mCherry – qHTS for Stage-Specific Inhibitors of Vaccinia Orthopoxvirus: mCherry Reporter Primary qHTS. AID 720579, 2013. Potency, µM (series often up to 36.5 µM), for inactives: top-dose activity change, negative = inhibition, most hits filed as inhibitors. Vaccinia virus mCherry reporter infection, fluorescence. 310,000 tested, 0.63% active; calls by dose curve; tested in A549 cells; note: % is set by controls: 0 for no effect and ±100 for the full control effect; nearly all actives have a fitted effect of over 35% in size
AMA1 RON2 block – qHTS for Inhibitors of AMA1-RON; Towards Development of Antimalarial Drug Lead: Primary Screen; 360,000 tested, 0.2% active; AlphaScreen AMA1-biotinylated RON2 peptide binding; Potency, µM (highest dose often 58.2 µM), for the others: at the highest dose activity change, negative = inhibition, hits mostly inhibitors;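 note: 0% = vehicle wells and -100% = peptide control; nearly all actives have a fitted effect of over 45% in size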
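AMA1 (3D7) with his tag at 25 nM final met compounds first, then biotinylated RON2 peptide at 25 nM; detection used donor plus acceptor beads, 10 µg/mL apiece, read by AlphaScreen after 30 min at room temperature.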
AmpC inh no detg – qHTS Inhibitors of AmpC Beta-Lactamase (assay without detergent). 330,000 tested, 0.52% active. AID 485341, 2010. AmpC nitrocefin hydrolysis, absorbance 480 nm, 0.0001% Triton. P00811. Potency, µM (top dose mostly 57.1 µM), without a hit: top-dose activity change, negative = inhibition, most hits filed as inhibitors;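 note: plate controls were no compound for no effect and no enzyme for full effect; nearly all actives have a fitted effect of over 20% in size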
Target sequence (P00811 whole entry, looked up): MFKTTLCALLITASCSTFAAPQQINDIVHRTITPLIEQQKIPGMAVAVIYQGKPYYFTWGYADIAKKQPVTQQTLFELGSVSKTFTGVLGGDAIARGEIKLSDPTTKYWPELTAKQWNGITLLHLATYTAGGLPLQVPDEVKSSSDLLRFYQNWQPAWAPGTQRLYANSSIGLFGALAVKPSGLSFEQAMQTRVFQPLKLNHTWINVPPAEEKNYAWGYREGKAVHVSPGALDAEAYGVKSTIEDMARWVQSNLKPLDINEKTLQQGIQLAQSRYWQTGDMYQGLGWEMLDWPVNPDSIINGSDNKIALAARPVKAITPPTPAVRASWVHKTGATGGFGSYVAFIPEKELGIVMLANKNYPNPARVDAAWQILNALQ
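20 mM phosphate pH 7.0 + 0.01% (detergent screen) or 0.0001% Triton X-100; 5.3 nM AmpC reagent; cpd preinc 15 min RT; nitrocefin (800 uM stock) to start; A480 q20 s × 4 min; Activity was normalised to no-enzyme and no-compound control wells.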
AmpC inh detg – qHTS Inhibitors of AmpC Beta-Lactamase (assay with detergent); AmpC hydrolysis of nitrocefin, absorbance 480 nm, 0.01% Triton; 370,000 tested, 0.041% active; Potency, µM (highest dose often 114 µM), for the others: top-dose activity change, negative = inhibition, usual class: inhibitors; P00811; AID 485294, 2010;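 note: 0% = no-compound wells and -100% = no-enzyme wells; nearly all actives have a fitted effect of over 25% in size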
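20 mM phosphate pH 7.0 + 0.01% (detergent screen) or 0.0001% Triton X-100; 5.3 nM AmpC reagent; cpd preinc 15 min RT; nitrocefin (800 uM stock) to start; A480 q20 s × 4 min; Activity was normalised to no-enzyme and no-compound control wells.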
SARS PLpro yeast – qHTS of Yeast-based Assay for SARS-CoV PLP. S. cerevisiae expressing SARS-CoV PLpro, growth rescue. Potency, µM (highest dose often 32.9 µM), without a hit: at the top dose activity, positive = growth rescue, usual class: activators. 330,000 tested, 0.19% active. AID 485353, 2010; calls by dose curve; note: 0% is about no effect; nearly all actives have a fitted effect of over 55% in size
* = called active by the depositor; i = inactive; ? = inconclusive; . = not tested or not shown. Sampled rows, rich in hits. Any-hit rate of the full collection: about 1.4%. Unless noted, calls come from the whole dose curve; as a rule, active = well fitted curve in the direction sought with a large enough effect; inconclusive = small, poorly fitted or top-dose-only effect, or another doubt; inactive = no such curve, though single readings can be large; an effect the other way counts as inactive or inconclusive. Potency is the fitted concentration of half-maximal effect.

SMILES	VACV Venus inh	Vaccinia mCherry	AMA1 RON2 block	AmpC inh no detg	AmpC inh detg	SARS PLpro yeast
O=C(N/N=C/c1ccc(Sc2ccccn2)o1)c1cccc([N+](=O)[O-])c1	-13%	-2%	8%	10µM*	?	18%
Cc1ccc(C)c(NC(=O)CCCCCCCCCCC2COCCO2)c1 (stereo not drawn)	-13%	-15%	-7%	-45%	1%	11µM*
Cn1c2cc(B(O)O)sc2c2cnn(Cc3c(F)cccc3F)c(=O)c21	.	.	.	5.6µM*	2.5µM*	3%
COc1cc(OC)c2c(-c3ccccc3)cc(=O)oc2c1C(CCN1CCN(c2ccccc2)CC1)c1ccc(N(C)C)cc1 (stereo not drawn)	-14%	?	7.9µM*	69%	3%	-3%
CCC(O)CNC(=O)c1cnn(-c2nccc(-c3cc(C)sc3C)n2)c1C1CC1 (stereo not drawn)	-12%	-25%	.	.	.	.
Cc1cc(NC(=O)C(C)(C)C)cc(-c2nc3ncccc3o2)c1O	25%	0%	.	.	-1%	.
CC(C)N(C(=O)[C@H]1C[C@H](CC(=O)NCCCN(C)C)C(=O)N2CCc3c([nH]c4ccc(Cl)cc34)[C@]12C)C(C)C	-5%	i	0%	171%	.	-8%
CCCOc1ccc(N2C(=O)CC(NCc3cccs3)C2=O)cc1 (stereo not drawn)	11µM*	.	17%	-10%	-10%	-21%
COc1ccc(/C=C/C(=O)c2ccc(C(=O)/C=C/c3ccc(OC)c(OC)c3)cc2)cc1OC	.	.	-6%	16%	-5%	0%
CC[C@@H](C)[C@H](NS(=O)(=O)c1cccc2ccccc12)C(=O)N[C@H](C=O)Cc1c[nH]c2ccccc12	-12%	-16%	.	.	.	.
COc1ccccc1-c1nnc(NC(=O)c2ccc(S(=O)(=O)N(C)C)cc2)o1	?	-25%	64%	-26%	-12%	-1%
O=C(COC(=O)c1ccc(O)cc1)Nc1cccc(S(=O)(=O)N2CCCCC2)c1	-13%	i	0%	8.9µM*	2%	1%
CCCN(C)CCCOc1cc2nc(N3CCCN(C)CC3)nc(NC3CCN(C)CC3)c2cc1OC	13µM*	?	.	.	.	.
Cc1sc(N)nc1-c1cccc([N+](=O)[O-])c1	-14%	-3%	.	.	.	.
COC(=O)C1C(=O)C(C(=O)/C=C/c2ccccc2)C(=O)CC1(C)C (stereo not drawn)	?	11µM*	17%	-18%	-1%	-2%
CC(C)CC1Nc2ncnc(N3CCN(c4ccccn4)CC3)c2N(Cc2ccc(Br)cc2)C1=O (stereo not drawn)	?	-24%	-11%	24%	?	3%
CCCNC(=O)c1ccc2c(=O)c(O)c(C)[nH]c2c1	9%	-22%	61%	-8%	-1%	29%
CN(C)c1ccc(NC(=O)CN2C(=O)c3ccccc3Sc3ccc(C(=O)N4CCCC4)cc32)cc1	-15%	-5%	.	.	7%	.
COc1ccc(/C(O)=C2\C(=O)C(=O)N(Cc3ccco3)C2c2cc(OC)ccc2OC)cc1 (stereo not drawn)	-18%	-3%	-4%	-28%	-3%	1%
O=S(=O)(c1ccc(Br)cc1)N1CCN(c2nc(-c3cccs3)nc3ccccc23)CC1	-15%	-13%	.	.	.	.
CCOC(=O)CN(C)C(=O)c1cnn(-c2ncc3c(n2)-c2ccccc2CCC3)c1C	-8%	-9%	.	.	.	.
CN(C)c1ccc(/C=C/c2ccnc3ccccc23)cc1	15%	14%	.	.	.	.
COc1ccc2ccccc2c1C1NC(=O)c2ccccc2N1 (stereo not drawn)	5.6µM*	?	5%	.	.	.
O=C(COC(=O)/C=C/c1cccc(C(F)(F)F)c1)NCc1ccccc1	-4%	-14%	3%	7.9µM*	-14%	?
Cc1ccc(-c2nnc(SCC(=O)Nc3ccc(S(=O)(=O)N4CCCCCC4)cc3)o2)cc1	-6%	-12%	14%	1%	?	6%

Screens (PubChem BioAssay)
